HIV RNase H inh = blocks HIV-1 RNase H cleavage of RNA/DNA duplex | P04585 | actives 1.9% (n = 65,000) | inhibition, % at 10 µM | AID 565 | RT-RNase H RNA/DNA duplex cleavage, fluorescence; in the data active means inhibition above about 50%
Each line names hits and unclear results; the compound was inactive in the other large screens; ! = not confirmed by another sample. The sample as a whole holds a higher share of hits than the screen did.

CC1=C(C(=O)Nc2ccccc2C)C(c2ccc(C)o2)N2C(=O)CSC2=N1 (stereo unspecified)	none
O=c1[nH]c(Cn2nnc(-c3ccccc3)n2)nc2scc(-c3ccccc3)c12	HIV RNase H inh 52.9
COC(=O)c1sc(=S)sc1C(=O)OC	HIV RNase H inh 52.4
Cc1cc(N)n(-c2nc(-c3cccnc3)nc3ccccc23)n1	none
O=C(COc1ccc2ccc(=O)oc2c1)Nc1ccc2c(c1)OCCO2	none
CCOC(=O)c1[nH]c(C)c(C(=O)N2CCN(c3cccc(Cl)c3)CC2)c1C	none
CC(=O)c1cccc(NC(=O)CSc2nnc(-c3ccc(S(=O)(=O)N4CCCC4)cc3)o2)c1	none
CCOC(=O)C1=C(C)N=c2s/c(=C/c3ccco3)c(=O)n2C1c1cccc(OC)c1 (stereo unspecified)	none
CCOC(=O)c1c(NC(=O)OC)sc(C(=O)N(C)C)c1C	HIV RNase H inh 51.7
COc1ccc(C2(C(F)(F)F)NC(=O)N(C)C(=O)N2C)cc1 (stereo unspecified)	none
Cc1oc(C)c2c(=O)ccc3c(c12)OC(N)=C(C#N)C3c1ccc(F)cc1 (stereo unspecified)	none
O=C(NCc1ccc2c(c1)OCO2)c1ccc(CN2CCOCC2)cc1	none
COc1ccc(-c2cc3c(=O)n(CC(=O)NC4CCN(Cc5ccccc5)CC4)ncn3n2)cc1	HIV RNase H inh 63.7
CC(C)c1nc(N2CCN(C(=O)c3ccccc3)CC2)c(C#N)c2c1COC(C)(C)C2	none
CCN1CCc2c(sc(N)c2C#N)C1	none
C=CCn1c(=O)[nH]c2cc(C(=O)N3CCN(c4ccc(C(C)=O)cc4)CC3)ccc2c1=O	none
CCOc1ccccc1NC(=O)CCN1CCN(S(=O)(=O)c2ccc(Br)cc2)CC1	none
C=CCn1c(SCC#N)nc2c(c1=O)C(C)(C)Cc1ccccc1-2	none
O=C(CSc1nnc(COc2ccccc2)o1)N1CCN(c2ccccc2)CC1	none
CCOC(=O)c1[nH]c(C)c(/C(O)=C2\C(=O)C(=O)N(CCCN(C)C)C2c2cccnc2)c1C (stereo unspecified)	none
CCOC(=O)C1CCN(C(=O)C2CCCCC2)CC1	none
CCCCC(CC)Cn1c(N)c(C#N)c2nc3ccccc3nc21 (stereo unspecified)	none
COc1ccc(CC(=O)Nc2cc(C)c3c(=O)oc4ccccc4c3n2)cc1	none
Cc1ccc2cc3cc(C(=O)NCCC(C)C)oc3nc2c1	none
CCOC(=O)c1c(C)n(C)c2c(C)cc(O)c(OC(=O)CC)c12	HIV RNase H inh 55.7
CCOC(=O)N1CCN(c2ncnc3c2cnn3-c2ccc(Cl)cc2)CC1	HIV RNase H inh 69.3
COc1ccc(Cc2nnc(NC(=O)Cc3cccs3)s2)cc1OC	HIV RNase H inh 79.8
Cc1ccc(-c2nc(C3CCN(S(C)(=O)=O)CC3)no2)cc1	none
O=C(CSc1nc2ccccc2c(=O)[nH]1)Nc1ccc(S(=O)(=O)N2CCCC2)cc1	none
CCOC(=O)c1c(NC(=O)CC)sc(C(C)=O)c1C	none
CCCCCc1ccc(CC(=O)O)cc1	none
CCN(CC)CCNC(=O)c1c(C)oc2cc(Br)c(OC)cc12	none
COc1ccc(C2C3=C(CC(C)(C)CC3=O)Nc3c2c(=O)[nH]c(=O)n3Cc2ccccc2)cc1OC (stereo unspecified)	none
Cc1onc(-c2c(F)cccc2Cl)c1C(=O)NCCc1ccc(S(N)(=O)=O)cc1	HIV RNase H inh 54.5
COc1cc(C2C3=C(CC(C)(C)CC3=O)Nc3c2c(=O)[nH]c(=O)n3Cc2ccccc2)ccc1O (stereo unspecified)	HIV RNase H inh 67.5!
Cc1ccc(N(C(C)C(=O)N2CCCCC2)S(C)(=O)=O)cc1C (stereo unspecified)	none
Cc1ccc(NC(=O)C2C3C=CC4(CN(Cc5cccnc5)C(=O)C24)O3)cc1 (stereo unspecified)	none
COC(=O)CN(c1ccc(F)cc1)S(=O)(=O)c1ccc2c(c1)OCCO2	none
Cc1cccc(NC(=O)CCc2ccc(C)o2)c1	none
O=C(NCCO)c1nc(NCCO)c2ccccc2n1	none
O=C(c1n[nH]c2c1CCCC2)n1ccnc1	none
Cc1cc(C(=O)CSc2nc3ccccc3c(=O)n2C)c(C)n1Cc1ccc2c(c1)OCO2	none
Cc1cc(NC(=O)CN2C(=O)C3CC=CCC3C2=O)no1 (stereo unspecified)	none
CCOC(=O)N1CCC(NC(=O)CCC(=O)N2CC(C)Oc3ccc(Cl)cc32)CC1 (stereo unspecified)	none
COC(=O)CN(c1ccc(F)cc1)S(=O)(=O)c1ccccc1	none
CCn1cc(SCC(=O)NCC2CCCO2)c2ccccc21 (stereo unspecified)	none
CCCCSc1nc2c(cc1C#N)CCC2	none
CCC(C(=O)Nc1nnc(-c2ccco2)s1)c1ccccc1 (stereo unspecified)	none
COc1ccc(C(=O)Nc2nnc(Cc3cccs3)s2)cc1OC	none
Cc1ccc2cc3cc(C(=O)NCc4ccco4)oc3nc2c1	HIV RNase H inh 51.1
CCOC(=O)c1nnn(CC(=O)Nc2ccccc2OC)c1C(=O)OCC	none
O=C(Nc1ccccc1C(=O)NCc1ccco1)c1ccccc1	none
Cc1nn(-c2ccccc2)c2[nH]c(=O)c(CNCCN3CCOCC3)cc12	none
CC1(C)Cc2c(C#N)c(N3CCCC3)nc(-c3ccco3)c2CO1	none
CC(C)(C)OCC(NC(=O)C(CC(N)=O)NC(=O)OC(C)(C)C)C(=O)OC(C)(C)C (stereo unspecified)	none
CCCCc1ccc(NC(=O)OC)cc1	none
O=C(CSc1nc2ccccc2c(=O)n1Cc1ccco1)NCc1ccccc1	none
CCn1c(SCC(N)=O)nc2c1c(=O)n(C)c(=O)n2C	none
CCOC(=O)c1c(C)n(C)c2ccc(O)c(CN3CCN(C)CC3)c12	none
CCn1c(O)c(C=Nc2ccccc2)oc1=S	HIV RNase H inh 54.3
COC(=O)C1=C(CSCc2ccco2)NC(=O)NC1c1cc(C)ccc1C (stereo unspecified)	none
COc1ccc(N2C(=O)C3CCCN3C2c2ccc(F)cc2)cc1Cl (stereo unspecified)	none
Cc1cc(C2C(C#N)=C(N)SC(N)=C2C#N)c(C)s1	none
O=C(NCc1ccco1)c1cc2ccccc2o1	none
CC1(C)Cc2c(C#N)c(N3CCN(C(=O)c4ccccc4)CC3)nc(-c3ccco3)c2CS1	HIV RNase H inh 56.3
Cc1cccc(C)c1OCC(O)CNS(=O)(=O)c1ccccc1C(=O)N1CCCCC1 (stereo unspecified)	none
CCN1C(=O)N(C)C(N(O)C(=O)NC)C1(C)C (stereo unspecified)	none
CCOC(=O)c1ccc2c(c1)C1C=CCC1C(C(=O)O)N2 (stereo unspecified)	HIV RNase H inh 52.4
COc1ccc(Cl)cc1-n1c(=S)sc2c(=O)[nH]c(SCC(=O)NCC3CCCO3)nc21 (stereo unspecified)	none
CC(C)(C)c1nnc2sc(SCC(=O)c3cccs3)nn2c1=O	none
O=C(COc1ccc2c(c1)OCO2)Nc1ccc2c(c1)oc1ccccc12	HIV RNase H inh 58.9
O=C(NCc1cccs1)C1CCCN(c2nc3ccccc3o2)C1 (stereo unspecified)	none
Cc1cc(C)n(-c2nncn2NC(=O)c2ccc(Cl)cc2O)n1	none
CCC(=O)c1cc(F)c(N2CCN(S(=O)(=O)c3ccc(C)cc3)CC2)cc1C	none
CCN(CC(=O)NCc1ccc(F)cc1)CC(O)COCc1cccc(OC)c1 (stereo unspecified)	none
C=CCSc1nc2c(c(=O)[nH]c(=O)n2C)n1C/C=C(/C)Cl	none
O=C(CSc1nnc(-c2ccc(Cl)cc2)o1)N1CCN(c2ccccc2)CC1	HIV RNase H inh 50.0
CCOC(=O)c1cnc(-n2nc(C)cc2C)nc1N(CC)CC	none
CCOC(=O)c1ccc(N2C(=O)C3CC=CCC3C2=O)cc1 (stereo unspecified)	none
Cn1c(C2=C(O)CN(c3ccc4c(c3)OCCO4)C2=N)nc2ccccc21	none
CCC(C)C(NC(=O)c1ccccc1NC(=O)c1ccc(OC)cc1)C(=O)NCc1ccco1 (stereo unspecified)	HIV RNase H inh 54.6
C=CCSc1nc2ccccc2n1Cc1nnc(-c2cccs2)o1	none

Assay outcomes: PubChem, University of Pittsburgh Molecular Library Screening Center
